This is a sample that favours compounds with a hit; in the whole collection about 31% have one here.
CYP2C19 inhib: blocks human cytochrome P450 2C19; P33261; CYP2C19 Supersomes, luciferin-H EGE luminescence, 30 min; inhibition, % at 5 µM; 96,000 tested, 21% active; AID 778;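 active means CYP2C19 inhibition above a set limit at 5 µM in the primary screen, cut at about 50% in these data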
Target sequence (P33261 whole entry, looked up): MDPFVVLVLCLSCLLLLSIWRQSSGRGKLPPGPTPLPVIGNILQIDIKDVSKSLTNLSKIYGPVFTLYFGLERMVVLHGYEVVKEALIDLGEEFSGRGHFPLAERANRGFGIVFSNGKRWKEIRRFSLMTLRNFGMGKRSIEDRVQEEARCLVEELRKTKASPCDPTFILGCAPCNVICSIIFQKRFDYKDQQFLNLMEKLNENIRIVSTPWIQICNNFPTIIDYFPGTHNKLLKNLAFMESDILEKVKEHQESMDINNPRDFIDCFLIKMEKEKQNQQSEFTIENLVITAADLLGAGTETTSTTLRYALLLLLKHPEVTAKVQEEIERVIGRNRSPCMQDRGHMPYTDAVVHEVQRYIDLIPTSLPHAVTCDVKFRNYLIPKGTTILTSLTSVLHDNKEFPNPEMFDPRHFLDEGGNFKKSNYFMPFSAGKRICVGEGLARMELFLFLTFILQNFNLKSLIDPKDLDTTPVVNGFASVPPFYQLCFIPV
CYP2C19 act: cytochrome P450 2C19 (human) activation; P33261; recombinant CYP2C19, luciferin-H EGE luminescence; stronger effect = higher value; 0 = fully inhibited enzyme, 1 = untreated enzyme; activation factor at 5 µM; 96,000 tested, under 10 active; AID 1025;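 active means activation factor of at least 2 at 5 µM in the primary screen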
CYP2C9 inhib: human CYP2C9 inhibition. CYP2C9 Supersomes, luciferin-H conversion, luminescence. inhibition, % at 5 µM. 96,000 tested, 20% active;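 active means blocking of liver enzyme CYP2C9 beyond about 50% at 5 µM, limit read from the data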
CYP2C9 act: CYP2C9 (human) activation | recombinant CYP2C9, luciferin-H conversion, luminescence; stronger effect = higher value; factor 1 = untreated enzyme, 0 = blocked | activation factor at 5 µM | 96,000 tested, 1.4% active | AID 1024;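 active means activation factor of 2 or more for CYP2C9 at a 5 µM dose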
A number is an active result; n = inactive.

SMILES | CYP2C19 inhib | CYP2C19 act | CYP2C9 inhib | CYP2C9 act
COc1ccc(-c2cc(C(F)(F)F)nc(SCC(=O)N3CCOCC3)n2)cc1OC | n | n | 84 | n
Cc1ccc(C(=O)Nc2ccc3c(c2)nc2n3CCSC2)cc1 | n | n | n | n
CC(C)(C)c1ccc(C(=O)NNC(=O)Cc2cccc3ccccc23)cc1 | n | n | 58.5 | n
COc1ccc(-n2c(N)c(C(=O)NCC3CCCO3)c3nc4ccccc4nc32)c(OC)c1 (stereo not drawn) | n | n | 55.3 | n
CCCCNC(=O)Oc1cccc(N2CCCC2=O)c1 | n | n | n | n
CSCC[C@H](NC(=O)Nc1cccc(C(F)(F)F)c1)C(=O)O | n | n | n | n
COC(=O)c1ccc(CSc2nccn2C)cc1 | 65.1 | n | n | n
CC1=C(C(=O)OC2CCCCCCC2)C(c2cc3c(cc2Br)OCO3)CC(=O)N1 (stereo not drawn) | 75.3 | n | 84.7 | n
CC(=O)c1cccc(OCC(=O)c2cc(C)n(-c3cc(C)on3)c2C)c1 | 86 | n | 78 | n
CCc1noc(C)c1C(=O)Nc1nc(-c2ccc(Cl)cc2Cl)c(C)s1 | n | n | n | n
CC1CCCCN1S(=O)(=O)c1ccc(C(=O)Nc2sccc2C(N)=O)cc1 (stereo not drawn) | n | n | 97.1 | n
COc1ccc(NC(=O)CSc2nnc(-c3cccs3)n2-c2ccccc2)cc1 | n | n | n | n
CC(C)CC(c1nnnn1C1CCCC1)N1CCN(c2ccccc2F)CC1 (stereo not drawn) | n | n | n | n
Cc1c(C(=O)OCC(=O)N2CC(=O)Nc3ccccc32)oc2ccc(Br)cc12 | n | n | n | n
CCn1c(SCC(=O)C(C)(C)C)nnc1-c1cccnc1 | n | n | n | n
Cc1nc2sc(C(c3ccccc3)N3CCC(O)CC3)c(O)n2n1 (stereo not drawn) | n | n | n | n
COc1ccc(OC)c(CNC(=O)C2CCN(C(=O)N(C)C)CC2)c1 | n | n | n | n
COc1ccc(NC(=O)CSc2nc3ccccc3c(=O)n2-c2ccc3c(c2)OCO3)c(OC)c1 | n | n | n | n
Cc1cc(C)c(Cc2c(C)nc3c(C(=O)NCc4ccco4)cnn3c2C)c(C)c1 | n | n | 78.5 | n
C=CCn1c(-c2cc(Cl)ccc2OC)n[nH]c1=S | 82 | n | 50 | n
COc1ccc(-c2nc(CS(=O)CC(=O)NCCCN3CC(C)CC(C)C3)c(C)o2)cc1OC (stereo not drawn) | n | n | n | n
O=C(Nc1ccc(Cl)cc1)Nc1ccccc1C(=O)NCc1ccco1 | n | n | 53 | n
O=C(COC(=O)c1ccccc1NC(=O)c1ccco1)NCCC1=CCCCC1 | n | n | 84 | n
Cc1ccc(C)c2[nH]c(=O)c(CN(CCN3CCCC3)C(=O)Nc3ccc(F)cc3)cc12 | n | n | n | n
Cc1nn2c(-c3cccc(NC(=O)CSc4nc5ccccc5o4)c3)nnc2c2ccccc12 | 98 | n | 92 | n
SMILES | CYP2C19 inhib | CYP2C19 act | CYP2C9 inhib | CYP2C9 act
CCOC(=O)Cn1nnnc1C(CC)N(Cc1cc2c(C)cc(C)cc2[nH]c1=O)C1CCCC1 (stereo not drawn) | n | n | n | n
COc1ccccc1NC(=S)N(CCc1c(C)[nH]c2ccccc12)Cc1cccs1 | 58 | n | n | n
CCOc1cc(-c2noc(-c3ccncc3)n2)cc(Br)c1OC | 76.1 | n | n | n
CC1(C)CC(=O)C=C(OC(=O)c2ccc(Cl)cc2)C1 | n | n | 53 | n
CC(NC(=O)Nc1cccc([N+](=O)[O-])c1)(C(F)(F)F)C(F)(F)F | n | n | n | n
COc1ccc2ccc3c(c2c1)N=C[C@]1(O3)N(C)c2ccccc2C1(C)C | n | n | n | n
Cc1ccc(Cn2c(NCCCn3ccnc3)nc3c2c(=O)n(C)c(=O)n3C)cc1 | 98 | n | 99 | n
COc1ccc(NC(=O)CSc2nnc(-c3ccccn3)n2Cc2ccco2)cc1OC | n | n | n | n
O=C(COC(=O)c1c[nH]c(=O)[nH]c1=O)NCc1ccccc1 | n | n | n | n
COC(=O)CCN(C(=O)c1ccc2c(c1)OCO2)c1ccccn1 | 94 | n | n | n
CCOc1ccc(OCC)c(NC(=O)C2CCCN(c3ncccn3)C2)c1 (stereo not drawn) | 60.3 | n | n | n
Cc1noc(C)c1CSc1nnc2ccccn12 | n | n | n | n
O=C(NCc1ccc2c(c1)OCO2)c1cccc([N+](=O)[O-])c1 | 89 | n | n | n
N#CCSc1nnc(-c2ccccc2)c(-c2ccccc2)n1 | n | n | n | n
Cc1ccc(-c2nnc3c4ccccc4c(C)nn23)cc1NC(=O)CN1CCOCC1 | n | n | n | n
CC(=O)C1=C(O)C(=O)N(CCCn2ccnc2)C1c1ccc(C)cc1 (stereo not drawn) | 59.7 | n | n | n
O=C(NCCOc1ccccc1)c1n[nH]c(=O)c2ccccc12 | n | n | n | n
CC1CC(C)CN(C(=O)C(NS(=O)(=O)c2ccc3c(c2)oc(=O)n3C)C(C)C)C1 (stereo not drawn) | n | n | n | n
Cc1c(NC(=O)CSc2nnc(-c3cccc(Cl)c3)o2)c(=O)n(-c2ccccc2)n1C | n | n | n | n
COc1ccc(-n2cnc3cc(NS(=O)(=O)c4ccc(C)cc4)ccc32)cc1 | 91.2 | n | 98.3 | n
CN(C)c1ccc(/C=N/c2cc(-c3ccccc3)nn2-c2ccccc2)cc1 | n | n | 52 | n
COc1cc([N+](=O)[O-])ccc1NC(=O)CCCOc1cccc(C)c1 | n | n | n | n
O=c1c(CN2CCN(Cc3ccccc3)CC2)coc2ccc(Cl)cc12 | n | n | n | 2.8
CCC(NS(=O)(=O)c1ccc(OC)cc1)C(=O)O (stereo not drawn) | n | n | n | n
Clc1ccc(Sc2oc(/C=N/n3cnnc3)cc2Br)cc1 | 91 | n | n | n
SMILES | CYP2C19 inhib | CYP2C19 act | CYP2C9 inhib | CYP2C9 act
O=C(Nc1cccnc1)C1(c2ccc(Cl)cc2)CCCC1 | 81 | n | n | n
CCC(C)Nc1c2c(nc3c(-c4ccccc4)c(C)nn13)CCC2 (stereo not drawn) | n | n | n | n
Cc1ccccc1NC(=O)CNc1ccccc1C(=O)NCc1ccco1 | 68 | n | n | n
Cc1cccc(NC(=O)c2cc(=O)c3ccccc3o2)n1 | n | n | n | n
CCN1CCN(c2nc3ccccc3nc2C(C#N)S(=O)(=O)c2ccc(C)cc2)CC1 (stereo not drawn) | n | n | n | n
CN1OC(COC(=O)c2ccc(Cl)cc2Cl)CC1c1ccccc1 (stereo not drawn) | n | n | n | n
Cc1ccc(C)c(-n2c(SCC(=O)Nc3nnc(C)s3)nnc2-c2ccoc2C)c1 | n | n | n | n
CC1CC(C)CN(C(=O)COC(=O)c2ccc[nH]c2=O)C1 (stereo not drawn) | n | n | n | n
CCn1cnc2cc(NCc3ccc(C)cc3)ccc21 | 74.9 | n | n | n
CC(C)CC1NC(=O)N(CC(=O)N2CCN(S(=O)(=O)c3ccccc3)CC2)C1=O (stereo not drawn) | n | n | n | n
COc1ccccc1OCCn1c(=O)sc2ccccc21 | 68 | n | 66 | n
